Among the data in PubChem BioAssay (NCATS) are Potency and activity change, negative = cytotoxicity values, retold here.

Records with an inconclusive call do not appear. Where a call stands in place of a potency, no number is given. Active and inactive are the calls of the source. Calls follow the shape of the dose curve; as a rule, active = well fitted cell-killing curve with a large enough effect; inconclusive = small, poorly fitted or top-dose-only effect, or effect the other way; inactive = flat fitted curve, though single readings scatter.

For the test, the system named is Hek293T. Briefly: Primary qHTS to identify gynecologic anti-cancer compounds using libraries of approved drugs and bioactive compounds (AID 1345084). Also: nearly all actives have a fitted effect of over 55% in size. Particulars: Gynecologic cancer cell panel viability, ATPlite luminescence, 48 h, control line for the selectivity index; series mostly up to 57.5 µM. The essentials:
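48 h compound exposure at 37 C, 5% CO2; five-point qHTS. ATPlite luminescence readout of cell ATP.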
Turning to `CCNC1(C(N)=O)CN(c2nc(C)nc3c(-c4ccc(Cl)cc4)c(-c4ccccc4Cl)nn23)C1`, the Potency entry was “inactive”.
Turning to `O=C([C@@H]1CCCN(c2ccc3[nH]c(C4(n5cc(Cl)cn5)CC4)nc3n2)C1)N1CCCC1`, the Potency result is “inactive”.
Turning to `Cn1ccc(NC(=O)c2cc(Oc3ccc(C(=O)N4CCC4)c(F)c3)c3c(c2)OC(C)(C)C3)n1`, the Potency result was “inactive”.
For the compound `CC1(CO)CC2C(O)C3=C(CC(C)(O)C2C1)C(=O)OC3` (configuration not stated), the Potency entry is “inactive”.
Same read-out and setting: the same measure for `C[C@@H]1O[C@@H](O[C@H]2[C@@H]3C=CO[C@@H](O[C@@H]4O[C@H](CO)[C@@H](O)[C@H](O)[C@H]4O)[C@@H]3[C@@]3(CO)O[C@@H]23)[C@H](O)[C@H](OC(=O)/C=C/c2ccccc2)[C@H]1O`: “inactive”; for `CC(=O)O[C@@H]1CC2C(/C=C(\C)C(=O)[C@@]3(O)C[C@@H](C)[C@H](OC(=O)c4ccccc4)C3/C=C/1C)C2(C)C` (some centres not stated): “inactive”; for `COCCCNC(=O)c1ccc(Cn2c(=O)c3ccccc3n(Cc3ccc(C(C)C)cc3)c2=O)cc1`: “inactive”.
Same read-out and setting: the same measure for `Cc1ccc(C(C)C)c(O[C@@H]2O[C@H](CO)[C@@H](O)[C@H](O)[C@H]2O)c1`: “inactive”.
Still for that read-out and setting: the same measure for `O=C(Nc1ccccc1)N1CCC(Cc2cnc3ccccc3c2)CC1`: “inactive”; for `CN(C)CCOc1cc(NS(=O)(=O)c2c(Cl)cc(C(F)(F)F)cc2Cl)ccc1Cl`: “inactive”.
For `COc1ccc(NC(=O)C2C[C@H](C)CC[C@H]2C(C)C)cc1` (some centres not stated), the Potency result is “inactive”.
The same measure, in the same setting: the result for `Cc1noc(-c2ccc(-c3ccc(CC(=O)O)cc3)cc2)c1NC(=O)O[C@H](C)c1ccccc1Cl` reads “inactive”.
Regarding `Cc1cccc(N2CCN(C(=O)c3cc(S(=O)(=O)N(C)C)ccc3N3CCCC3)CC2)c1C`, the Potency result was “inactive”.
As to `C[C@]12CC[C@@H]3c4ccc(O)c(O)c4CC[C@H]3[C@@H]1CCC2=O`, the Potency entry is “inactive”.
With `O=C(Nc1ccccc1)c1ccc(Nc2nnc(-c3ccc(O)cc3)c3ccccc23)cc1`, the Potency entry was “inactive”.
With `CC1(NC(=O)c2ccc(C#Cc3cccc(F)c3)cn2)COC1`, the Potency result was “inactive”.
Regarding `COc1ccc(S(=O)(=O)N2CCC[C@H]2C(=O)Nc2cc(C)cc(C)c2)cc1`, the Potency result is “inactive”.
Still for that read-out and setting: the result for `COc1cc(C2OC(c3ccc(OC)c(OC)c3)C(C)C2C)ccc1O` (configuration not stated) reads “inactive”; that for `C#CCCCn1cc(-c2cccc3c2N[C@H](C)CC(=O)N3)cn1`, “inactive”.
On to `CC(=O)O[C@@H]1[C@@H](O)[C@H](O[C@@H]2[C@@H](O)[C@@H](O)[C@H](O[C@H]3[C@H](O[C@H]4[C@H](O[C@H]5CC[C@@]6(C)C(CC[C@]7(C)C6CC=C6[C@@H]8CC(C)(C)CC[C@]8(C(=O)O)CC[C@]67C)[C@]5(C)CO)O[C@H](CO)[C@@H](O)[C@@H]4O)OC[C@@H](O)[C@@H]3O)O[C@H]2C)OC[C@H]1O` (some centres not stated), for which the activity change, negative = cytotoxicity was 1.05% [at 11.6 µM] (inactive).
Take `CCC/C=C/C(=O)O[C@H]1CC(C)(C)CC2[C@@]13[C@H](O)C[C@]1(C)[C@@]2(CCC2[C@@]4(C)CC[C@H](O[C@@H]5O[C@H](C(=O)O)[C@@H](O)[C@H](O[C@@H]6O[C@H](CO)[C@H](O)[C@H](O)[C@H]6O[C@@H]6O[C@@H](C)[C@H](O)[C@@H](O)[C@H]6O[C@@H]6OC[C@](O)(CO)[C@H]6O)[C@H]5O[C@@H]5O[C@H](CO)[C@H](O)[C@H](O)[C@H]5O)C(C)(C)C4CC[C@]21C)O[C@H]3O` (some centres not stated): the activity change, negative = cytotoxicity is -25.4% [at 6.55 µM] (inactive).
On to `Cc1ccc(-c2ncc[nH]2)cc1NC(=O)c1ccc(OCc2ccccn2)cc1`, for which the Potency entry is “inactive”.
As to `COc1cc(CCc2ccc(OCC=C(C)C)cc2)cc(OC)c1OC`, the Potency result was “inactive”.
For the compound `CNC(=O)COC(=O)N1CCC(CCc2ccc(Cl)cc2)CC1`, the Potency entry is “inactive”.
For `COC1C=C(C)C(O)(CO)C2(C)CCCC(C)(C)C12` (configuration not stated), the Potency result was “inactive”.
Same read-out and setting: the same measure for `O=C(O)c1ccc(S(=O)(=O)N(Cc2ccc(OC(F)(F)F)cc2)c2ncc(C(F)(F)F)cc2Cl)cc1`: “inactive”; for `C=C(C)C(=O)O[C@H]1[C@H]2C(=C)C(=O)O[C@@H]2/C=C(\CO)CC/C=C(/C=O)[C@@H]1O`: “inactive”.
Regarding `C=C[C@]1(C)C[C@H](O)[C@H]2C(=C)C(=O)O[C@@H]2[C@H]1C(=C)CO`, the Potency entry is “inactive”.
Same read-out and setting: the result for `COC(=O)c1ccnc(-c2cc(C(=O)Nc3ccc(C4(N)CC4)cc3)ccn2)c1` reads “inactive”; that for `O=C(Nc1ccc2[nH]c(=O)oc2c1)C(=O)N1CCC(Cc2ccc(F)cc2)CC1`, “inactive”; that for `O=C(Nc1cccnn1)N1CCN(c2nccc(-c3ccc(F)c(F)c3)n2)CC1`, “inactive”.
`O=C(Nc1cc(C(F)(F)F)ccc1N1CCCCC1)c1ccncc1`: the Potency result is “inactive”.
